A short description of experiment [1]: NCI Yeast Anticancer Drug Screen. Data for the rad50 strain (AID 155).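 Note: 0% = growth of vehicle-only cultures of the same strain.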 Conditions: S. cerevisiae rad50 strain growth inhibition, active compounds read high. The method in brief: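 Readout: growth inhibition relative to vehicle-treated cultures. Compound exposure was carried out in a genetically defined yeast strain deficient in DNA damage repair.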
Experiment [2] can be described thus: NCI Yeast Anticancer Drug Screen. Data for the mec2-1 strain (AID 157). Conditions: S. cerevisiae mec2-1 strain, active compounds read high. In outline: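 Compounds were applied to mec2-1 yeast cells. Their growth was then compared with that of vehicle-treated cultures to give growth inhibition.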
Experiment [3] can be described thus: NCI Yeast Anticancer Drug Screen. Data for the sgs1 mgt1 strain (AID 161).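 Note: 0% = growth of cultures given vehicle only.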 Conditions: S. cerevisiae sgs1 mgt1 strain, active compounds read high. In outline:
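Growth of a repair-deficient yeast mutant was monitored after compound treatment and expressed as inhibition relative to vehicle-treated cultures.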

A short description of experiment [4]: NCI Yeast Anticancer Drug Screen. Data for the cln2 rad14 strain (AID 165).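 Note: 0% = growth equal to vehicle treated cultures.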 Conditions: S. cerevisiae cln2 rad14 strain, active compounds read high. In outline: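 Strain: cln2 rad14 yeast, altered in cell cycle control and DNA damage repair. Read-out: growth inhibition vs vehicle.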
Experiment [5] in a line: NCI Yeast Anticancer Drug Screen. Data for the bub3 strain (AID 167). Conditions: S. cerevisiae bub3 mutant strain, active compounds read high. The method in brief:
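Readout: yeast growth inhibition, expressed relative to vehicle-only wells. The test organism is a mutant strain from a panel with lesions in DNA repair or checkpoint genes.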

A short description of experiment [6]: NCI Yeast Anticancer Drug Screen. Data for the mlh1 rad18 strain (AID 175). Particulars: S. cerevisiae mlh1 rad18 strain growth inhibition, active compounds read high. The method in brief: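 A repair-deficient yeast strain is exposed to test compound, and growth is scored relative to vehicle-treated controls.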
Setting [7] is: at 5.0 µM (retest, dose inferred, filed as 0.5).
Setting [8] is: at 50.0 µM (retest, dose inferred, filed as 5.0).

In PubChem BioAssay (NCI) one finds growth inhibition data, which are given here for 9 compounds.

This is part of a sample that, as a whole, favours compounds with a hit. Of some 79,000 tested, about 15% had one in any assay. A number with no mark means an inactive call. Activity calls are given as the source filed them. Cut-off read from the data, not from the text of the source: active = growth inhibition above about 70%; inactive = the rest.

`C(=N\Nc1c2ccccc2nc2ccccc12)/c1ccc2c(c1)OCO2`: the growth inhibition was 0% in experiment [1] (setting [7]); 97% (active) in experiment [1] (setting [8]); 99.3% (active) in experiment [1] (at 50.0 µM); 7% in experiment [2] (setting [7]); 99% (active) in experiment [2] (setting [8]); 84.8% (active) in experiment [2] (at 50.0 µM). The growth inhibition in experiment [3] (setting [7]) is 0%; in experiment [3] (setting [8]) it was 99% (active); in experiment [3] (at 50.0 µM) it was 99.4% (active); in experiment [4] (setting [7]), 2%; in experiment [4] (setting [8]), 89% (active); in experiment [4] (at 50.0 µM) it was 82% (active). Besides, the growth inhibition in experiment [5] (setting [7]) was -11%; in experiment [5] (setting [8]), 93% (active); in experiment [5] (at 50.0 µM), 99.2% (active); in experiment [6] (setting [7]) it was 1%; in experiment [6] (setting [8]), 98% (active); in experiment [6] (at 50.0 µM), 99.3% (active).
On to `CN(C)c1ccc(/C=N/c2nc(-c3ccccc3)cs2)cc1`, for which the growth inhibition was 9% in experiment [1] (setting [7]); 90% (active) in experiment [1] (setting [8]); 94.9% (active) in experiment [1] (at 50.0 µM); 7% in experiment [2] (setting [7]); 96% (active) in experiment [2] (setting [8]); 98.4% (active) in experiment [2] (at 50.0 µM). Further, the growth inhibition is 5% in experiment [3] (setting [7]); 92% (active) in experiment [3] (setting [8]); 98% (active) in experiment [3] (at 50.0 µM); 2% in experiment [4] (setting [7]); 89% (active) in experiment [4] (setting [8]); 97.2% (active) in experiment [4] (at 50.0 µM). Also, the growth inhibition in experiment [5] (setting [7]) was 1%; in experiment [5] (setting [8]), 93% (active); in experiment [5] (at 50.0 µM) it was 93.2% (active); in experiment [6] (setting [7]) it was 23%; in experiment [6] (setting [8]) it was 95% (active); in experiment [6] (at 50.0 µM), 97.8% (active).
Turning to `Cc1nc(Cl)c(C#N)c(C)c1[N+](=O)[O-]`, the growth inhibition is -103% in experiment [1] (setting [7]); 91% (active) in experiment [1] (setting [8]); 79.9% (active) in experiment [1] (at 50.0 µM); -31% in experiment [2] (setting [7]); 81% (active) in experiment [2] (setting [8]); 81.9% (active) in experiment [2] (at 50.0 µM). The growth inhibition in experiment [3] (setting [7]) was -46%; in experiment [3] (setting [8]) it was 84% (active); in experiment [3] (at 50.0 µM), 70.3% (active); in experiment [4] (setting [7]), -37%; in experiment [4] (setting [8]) it was 75% (active); in experiment [4] (at 50.0 µM), 87% (active). Further, the growth inhibition is -63% in experiment [5] (setting [7]); 83% (active) in experiment [5] (setting [8]); 75.3% (active) in experiment [5] (at 50.0 µM); -115% in experiment [6] (setting [7]); 91% (active) in experiment [6] (setting [8]); 84.8% (active) in experiment [6] (at 50.0 µM).
On to `CC[N+]1(C)CC2CCC(CC2)C1` (configuration not stated), for which the growth inhibition in experiment [1] (setting [7]) is -2%; in experiment [1] (setting [8]) it was -5%; in experiment [1] (at 50.0 µM), -1.6%; in experiment [2] (setting [7]), -3%; in experiment [2] (setting [8]), -3%; in experiment [2] (at 50.0 µM), 35%. Further, the growth inhibition is -4% in experiment [3] (setting [7]); -2% in experiment [3] (setting [8]); 7.2% in experiment [3] (at 50.0 µM); -4% in experiment [4] (setting [7]); -6% in experiment [4] (setting [8]); 72% (active) in experiment [4] (at 50.0 µM). The growth inhibition in experiment [5] (setting [7]) was -3%; in experiment [5] (setting [8]) it was 2%; in experiment [5] (at 50.0 µM), -7.15%; in experiment [6] (setting [7]), -4%; in experiment [6] (setting [8]), -3%; in experiment [6] (at 50.0 µM), 7.35%.
As for `COc1cc(Br)c(CC(NC=O)c2ccc3c(c2)OCO3)cc1OC` (configuration not stated), the growth inhibition in experiment [1] (setting [7]) was -4%; in experiment [1] (setting [8]) it was 81% (active); in experiment [1] (at 50.0 µM) it was 62.5%; in experiment [2] (setting [7]) it was -3%; in experiment [2] (setting [8]), 74% (active); in experiment [2] (at 50.0 µM) it was 66.3%. Moreover, the growth inhibition in experiment [3] (setting [7]) is -5%; in experiment [3] (setting [8]) it was 95% (active); in experiment [3] (at 50.0 µM), 36.5%; in experiment [4] (setting [7]) it was 4%; in experiment [4] (setting [8]), 95% (active); in experiment [4] (at 50.0 µM), 57.4%. In addition, the growth inhibition was 3% in experiment [5] (setting [7]); 98% (active) in experiment [5] (setting [8]); 96.3% (active) in experiment [5] (at 50.0 µM); -1% in experiment [6] (setting [7]); 81% (active) in experiment [6] (setting [8]); 56.5% in experiment [6] (at 50.0 µM).
Take `CSc1cc2c(cc1N)Cc1ccccc1-2`: the growth inhibition was 3% in experiment [1] (setting [7]); 71% (active) in experiment [1] (setting [8]); 85.4% (active) in experiment [1] (at 50.0 µM); 8% in experiment [2] (setting [7]); 88% (active) in experiment [2] (setting [8]); 90.8% (active) in experiment [2] (at 50.0 µM). Moreover, the growth inhibition in experiment [3] (setting [7]) was 3%; in experiment [3] (setting [8]), 30%; in experiment [3] (at 50.0 µM) it was 97% (active); in experiment [4] (setting [7]), 1%; in experiment [4] (setting [8]), 50%; in experiment [4] (at 50.0 µM), 88.7% (active). For the same compound, the growth inhibition in experiment [5] (setting [7]) was -1%; in experiment [5] (setting [8]), 91% (active); in experiment [5] (at 50.0 µM), 97.3% (active); in experiment [6] (setting [7]), 6%; in experiment [6] (setting [8]), 89% (active); in experiment [6] (at 50.0 µM) it was 97.3% (active).
Consider `OC1(c2ccc(Br)cc2)C2CCCCC2C2CCCCC21` (configuration not stated), for which the growth inhibition in experiment [1] (setting [7]) is 36%; in experiment [1] (setting [8]) it was 92% (active); in experiment [1] (at 50.0 µM) it was 98% (active); in experiment [2] (setting [7]), 7%; in experiment [2] (setting [8]) it was 95% (active); in experiment [2] (at 50.0 µM), 98.5% (active). Moreover, the growth inhibition in experiment [3] (setting [7]) is 18%; in experiment [3] (setting [8]) it was 95% (active); in experiment [3] (at 50.0 µM), 98.3% (active); in experiment [4] (setting [7]), -4%; in experiment [4] (setting [8]), 92% (active); in experiment [4] (at 50.0 µM), 97.7% (active). Also, the growth inhibition was 7% in experiment [5] (setting [7]); 93% (active) in experiment [5] (setting [8]); 98.4% (active) in experiment [5] (at 50.0 µM); 10% in experiment [6] (setting [7]); 95% (active) in experiment [6] (setting [8]); 98.2% (active) in experiment [6] (at 50.0 µM).
In the case of `CC(C)(C)c1cc(C(O)(C(F)(F)F)C(F)(F)F)c(Cl)c(C(O)(C(F)(F)F)C(F)(F)F)c1`, the growth inhibition was 10% in experiment [1] (setting [7]); 99% (active) in experiment [1] (setting [8]); 99.5% (active) in experiment [1] (at 50.0 µM); 13% in experiment [2] (setting [7]); 98% (active) in experiment [2] (setting [8]); 99.7% (active) in experiment [2] (at 50.0 µM). Moreover, the growth inhibition was 11% in experiment [3] (setting [7]); 99% (active) in experiment [3] (setting [8]); 99.7% (active) in experiment [3] (at 50.0 µM); 24% in experiment [4] (setting [7]); 99% (active) in experiment [4] (setting [8]); 99% (active) in experiment [4] (at 50.0 µM). Besides, the growth inhibition in experiment [5] (setting [7]) was 14%; in experiment [5] (setting [8]), 99% (active); in experiment [5] (at 50.0 µM), 99.8% (active); in experiment [6] (setting [7]) it was 8%; in experiment [6] (setting [8]), 99% (active); in experiment [6] (at 50.0 µM) it was 99.5% (active).
Consider `CCc1nc(N)nc(N)c1-c1ccc(NCCCN)c([N+](=O)[O-])c1`, for which the growth inhibition in experiment [1] (setting [7]) is -15%; in experiment [1] (setting [8]), -17%; in experiment [1] (at 50.0 µM), 69.7%; in experiment [2] (setting [7]) it was 17%; in experiment [2] (setting [8]), -2%; in experiment [2] (at 50.0 µM), 44.8%. The growth inhibition in experiment [3] (setting [7]) was -19%; in experiment [3] (setting [8]) it was -36%; in experiment [3] (at 50.0 µM) it was 69.2%; in experiment [4] (setting [7]), -15%; in experiment [4] (setting [8]), -5%; in experiment [4] (at 50.0 µM), 69%. Further, the growth inhibition in experiment [5] (setting [7]) was -44%; in experiment [5] (setting [8]), -18%; in experiment [5] (at 50.0 µM), 6.45%; in experiment [6] (setting [7]), -17%; in experiment [6] (setting [8]) it was -36%; in experiment [6] (at 50.0 µM), 82.5% (active).
